Data as given in PubChem BioAssay (NCATS).
Results filed as inconclusive are left out. Calls of active or inactive are those of the source. Unless noted, the call rests on the fitted dose curve; in most records, active means well fitted curve in the direction sought with a large enough effect; inconclusive means small, poorly fitted or top-dose-only effect, or another doubt; inactive means no such curve, though single readings can be large; an effect the other way counts as inactive or inconclusive.

How the values were obtained:
[1] = Primary qHTS for small molecule stabilizers of the endoplasmic reticulum resident proteome: Secreted ER Calcium Modulated Protein (SERCaMP) assay (AID 1508630); further: on the % scale 0 is the no-effect control and ±100 the full control effect
Procedure, shortened: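 GLuc-SERCaMP-expressing SH-SY5Y cells, pretreated 16 h with compound, are challenged with thapsigargin to empty ER calcium stores; after 4 h, coelenterazine is added directly to the medium and luminescence is imaged.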

[2] = A High-Content qHTS Against Drug Library for the Identification of Small Molecules that Inhibit DYT1 Early Onset Primary Dystonia-Associated Cell Pathology (AID 1645839; calls by dose curve)
Procedure, shortened: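 Readout: %pathology, the punctate EGFP-TorsinA distribution from imaging, as the primary channel and cell count as the toxicity counterscreen. HEK293 Flp-In cells expressing delE TorsinA were induced with tetracycline and treated with compound for 48 h.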

[3] = target: Cytochrome P450 2D6 (Homo sapiens) (UniProt P10635); assay: Cytochrome P450 family 2 subfamily D member 6 (CYP2D6) small molecule antagonists: luciferase biochemical (cell-free) qHTS assay (AID 1645840; active means well fitted curve in the direction sought with a large enough effect in the repeat runs; an effect the other way counts as inactive or inconclusive; further: nearly all actives have a fitted effect of over 55% in size; further: potency means the concentration at half of the fitted maximal effect; on activity change, negative = inhibition: on the % scale 0 is the no-effect control and ±100 the full control effect)
Procedure, shortened: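 P450-Glo luminescent screen: recombinant CYP2D6 enzyme–proluciferin substrate mix preincubated with compound 10 min at room temperature, then NADPH regeneration added for 1 h at room temperature. Detection reagent added for 20 min; luciferin light read as relative luminescence units.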

[4] = target: Cytochrome P450 2C9 (Homo sapiens) (UniProt P11712); assay: Cytochrome P450 family 2 subfamily C member 9 (CYP2C9) small molecule antagonists: luciferase biochemical (cell-free) qHTS assay (AID 1645842; active means well fitted curve in the direction sought with a large enough effect in the repeat runs; an effect the other way counts as inactive or inconclusive; further: nearly all actives have a fitted effect of over 55% in size; further: potency means the concentration at half of the fitted maximal effect; on activity change, negative = inhibition: on the % scale 0 is the no-effect control and ±100 the full control effect)
Procedure, shortened: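 Luminescence, after 20 min with luciferin detection reagent, reflected CYP2C9 turnover during a 1 h NADPH-driven reaction at 37C. Enzyme-substrate mix contained 0.4% bovine serum albumin and was preincubated with compound 10 min at room temperature.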

Papain (Carica papaya) = Papain (Carica papaya) (UniProt P00784); assay: Primary qHTS assay for inhibitors of the protease papain (AID 1645873);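 further: papain turnover of Z-FR-AMC read as the AMC fluorescence gain over 10 min; on the % scale 0 is the no-effect control and ±100 the full control effect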
[5] = Primary qHTS for inhibitors of nuclear receptor binding SET domain protein 2 (NSD2) in an isogenic RCH-ACV NSD2 p.E1099K mutant (9B) (AID 1645876); further: nearly all actives have a fitted effect of over 70% in size; further: potency means the concentration at half of the fitted maximal effect
[6] = target: Catechol O-methyltransferase (Homo sapiens) (UniProt P21964); assay: Confirmatory Screen for Target Class Profiling of Small Molecule Inhibitors of Methyltransferases (AID 1745852; calls by dose curve); settings: MTase-Glo luminescence, SAH detection, recombinant enzyme; measured here: COMT max response; stronger effect = lower value
[7] = target: Guanidinoacetate N-methyltransferase (Homo sapiens) (UniProt Q14353); assay: as above; settings: MTase-Glo luminescence, SAH detection, recombinant enzyme; at 57.3 µM (top of the series)
[8] = target: Nicotinamide N-methyltransferase (Homo sapiens) (UniProt P40261); assay: as above; settings: MTase-Glo luminescence, SAH detection, recombinant enzyme; measured here: NNMT max response; stronger effect = lower value
[9] = target: Phenylethanolamine N-methyltransferase (Homo sapiens) (UniProt P11086); assay: as above; settings: MTase-Glo luminescence, SAH detection, recombinant enzyme; measured here: PNMT max response; stronger effect = lower value
[10] = Primary qHTS for inhibitors of nuclear receptor binding SET domain protein 2 (NSD2) in an RCH-ACV wild type WT cells (2C) (AID 1645877); further: nearly all actives have a fitted effect of over 70% in size; further: potency means the concentration at half of the fitted maximal effect
[11] = target: Rap guanine nucleotide exchange factor 3 (Homo sapiens) (UniProt O95398); assay: Confirmatory qHTS for agonist of cAMP-regulated guanine nucleotide exchange factor 3 (EPAC1) (AID 1645881);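 further: EPAC1 catalysed release of BODIPY-GDP from Rap1B seen as fluorescence loss; 100% = effect of cAMP agonist control; nearly all actives have a fitted effect of over 75% in size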
[12] = target: Rap guanine nucleotide exchange factor 4 (Homo sapiens) (UniProt Q8WZA2); assay: Confirmatory qHTS for agonist of cAMP-regulated guanine nucleotide exchange factor 4 (EPAC2) (AID 1645884);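 further: nucleotide exchange releases bodipy-GDP from Rap1 and this lowers its fluorescence; on the % scale 0 is the no-effect control and ±100 the full control effect; nearly all actives have a fitted effect of over 65% in size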
[13] = target: Rap guanine nucleotide exchange factor 4 (Homo sapiens) (UniProt Q8WZA2); assay: Confirmatory qHTS for antagonist of cAMP-regulated guanine nucleotide exchange factor 4 (EPAC2) (AID 1645885); further: potency means the concentration at half of the fitted maximal effect; nearly all actives have a fitted effect of over 25% in size
[14] = target: Cytochrome P450 3A4 (Homo sapiens) (UniProt P08684); assay: Cytochrome P450 family 3 subfamily A member 4 (CYP3A4) small molecule antagonists: luciferase qHTS assay (AID 1645841; active means well fitted curve in the direction sought with a large enough effect in the repeat runs; an effect the other way counts as inactive or inconclusive; further: nearly all actives have a fitted effect of over 45% in size)
Procedure, shortened: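 P450-Glo CYP3A4 enzyme with proluciferin substrate was preincubated with DMSO-dissolved compounds for 10 min at room temperature. NADPH regeneration solution started a 1 h reaction. Detection reagent stopped it, and luminescence was read after 20 min.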

Papain (Carica papaya), sequence (P00784 whole entry, looked up, the tested form may be a part): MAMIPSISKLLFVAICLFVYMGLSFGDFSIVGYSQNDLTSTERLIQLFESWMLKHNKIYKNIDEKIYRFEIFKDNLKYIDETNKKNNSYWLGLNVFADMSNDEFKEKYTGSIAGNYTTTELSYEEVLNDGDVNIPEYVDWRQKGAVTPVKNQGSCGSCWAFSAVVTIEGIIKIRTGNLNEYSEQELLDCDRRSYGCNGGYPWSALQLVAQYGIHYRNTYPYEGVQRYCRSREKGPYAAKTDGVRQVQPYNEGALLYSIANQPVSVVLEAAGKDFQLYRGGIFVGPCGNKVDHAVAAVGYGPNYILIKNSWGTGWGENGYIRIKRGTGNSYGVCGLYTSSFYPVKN
Cytochrome P450 2C9 (Homo sapiens), sequence (P11712 whole entry, looked up): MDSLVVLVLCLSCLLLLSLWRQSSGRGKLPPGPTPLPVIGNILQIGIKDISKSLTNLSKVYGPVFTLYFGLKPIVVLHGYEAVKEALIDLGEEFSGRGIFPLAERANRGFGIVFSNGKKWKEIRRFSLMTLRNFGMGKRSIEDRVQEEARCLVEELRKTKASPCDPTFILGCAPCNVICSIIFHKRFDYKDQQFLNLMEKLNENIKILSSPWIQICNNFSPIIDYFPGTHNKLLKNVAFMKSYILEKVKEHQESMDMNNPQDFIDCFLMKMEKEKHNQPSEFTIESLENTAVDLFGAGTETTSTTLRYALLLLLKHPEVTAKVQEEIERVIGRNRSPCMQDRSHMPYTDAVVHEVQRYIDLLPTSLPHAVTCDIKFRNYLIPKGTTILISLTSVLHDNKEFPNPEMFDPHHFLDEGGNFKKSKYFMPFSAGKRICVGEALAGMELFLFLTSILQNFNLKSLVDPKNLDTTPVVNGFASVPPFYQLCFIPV
Cytochrome P450 2D6 (Homo sapiens), sequence (P10635 whole entry, looked up): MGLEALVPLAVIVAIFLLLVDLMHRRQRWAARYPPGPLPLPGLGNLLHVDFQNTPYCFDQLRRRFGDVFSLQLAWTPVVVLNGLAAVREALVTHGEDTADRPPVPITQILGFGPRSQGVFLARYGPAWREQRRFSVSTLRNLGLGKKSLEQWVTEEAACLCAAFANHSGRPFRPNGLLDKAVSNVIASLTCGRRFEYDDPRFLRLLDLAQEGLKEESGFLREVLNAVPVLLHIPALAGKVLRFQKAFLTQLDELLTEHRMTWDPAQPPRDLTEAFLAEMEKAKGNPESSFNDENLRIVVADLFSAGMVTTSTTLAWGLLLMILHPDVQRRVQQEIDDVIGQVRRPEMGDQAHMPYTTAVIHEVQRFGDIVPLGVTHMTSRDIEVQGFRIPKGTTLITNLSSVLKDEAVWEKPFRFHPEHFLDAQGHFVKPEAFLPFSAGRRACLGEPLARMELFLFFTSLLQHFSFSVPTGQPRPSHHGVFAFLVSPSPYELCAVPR
Rap guanine nucleotide exchange factor 4 (Homo sapiens), sequence (Q8WZA2 whole entry, looked up): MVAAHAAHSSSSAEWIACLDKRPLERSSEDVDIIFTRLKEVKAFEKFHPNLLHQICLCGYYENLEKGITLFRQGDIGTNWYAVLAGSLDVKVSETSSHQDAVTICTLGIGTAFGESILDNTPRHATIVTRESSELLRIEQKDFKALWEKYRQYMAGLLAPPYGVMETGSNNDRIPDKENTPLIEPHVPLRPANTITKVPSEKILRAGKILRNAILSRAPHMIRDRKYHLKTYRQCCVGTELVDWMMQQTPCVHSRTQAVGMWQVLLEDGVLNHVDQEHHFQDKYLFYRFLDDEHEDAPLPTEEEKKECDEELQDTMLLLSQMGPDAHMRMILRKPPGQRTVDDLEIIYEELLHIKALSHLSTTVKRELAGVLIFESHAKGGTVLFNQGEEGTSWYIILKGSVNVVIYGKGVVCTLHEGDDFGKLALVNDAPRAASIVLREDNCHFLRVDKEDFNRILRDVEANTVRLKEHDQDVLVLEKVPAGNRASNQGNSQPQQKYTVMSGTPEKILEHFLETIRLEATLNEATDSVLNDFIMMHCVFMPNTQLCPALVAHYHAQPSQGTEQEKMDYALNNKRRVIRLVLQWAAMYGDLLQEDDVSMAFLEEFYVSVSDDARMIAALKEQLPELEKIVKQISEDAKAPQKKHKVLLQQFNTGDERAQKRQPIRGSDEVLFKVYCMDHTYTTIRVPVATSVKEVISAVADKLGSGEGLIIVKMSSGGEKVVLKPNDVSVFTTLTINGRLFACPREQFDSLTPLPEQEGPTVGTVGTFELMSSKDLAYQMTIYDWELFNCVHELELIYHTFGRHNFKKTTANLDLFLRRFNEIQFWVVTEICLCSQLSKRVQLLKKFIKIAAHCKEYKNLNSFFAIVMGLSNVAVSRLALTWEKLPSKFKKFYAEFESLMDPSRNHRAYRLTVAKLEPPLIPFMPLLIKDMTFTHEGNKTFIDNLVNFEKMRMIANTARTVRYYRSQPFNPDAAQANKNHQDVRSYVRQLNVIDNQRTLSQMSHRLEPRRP
Catechol O-methyltransferase (Homo sapiens), sequence (P21964 whole entry, looked up): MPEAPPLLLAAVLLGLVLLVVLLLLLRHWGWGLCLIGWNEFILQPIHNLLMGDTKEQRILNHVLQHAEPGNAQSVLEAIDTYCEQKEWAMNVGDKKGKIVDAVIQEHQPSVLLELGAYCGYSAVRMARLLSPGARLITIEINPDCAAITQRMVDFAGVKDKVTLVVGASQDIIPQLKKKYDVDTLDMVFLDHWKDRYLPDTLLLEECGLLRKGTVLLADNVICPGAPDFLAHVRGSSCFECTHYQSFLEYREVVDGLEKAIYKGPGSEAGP
Phenylethanolamine N-methyltransferase (Homo sapiens), sequence (P11086 whole entry, looked up, the tested form may be a part): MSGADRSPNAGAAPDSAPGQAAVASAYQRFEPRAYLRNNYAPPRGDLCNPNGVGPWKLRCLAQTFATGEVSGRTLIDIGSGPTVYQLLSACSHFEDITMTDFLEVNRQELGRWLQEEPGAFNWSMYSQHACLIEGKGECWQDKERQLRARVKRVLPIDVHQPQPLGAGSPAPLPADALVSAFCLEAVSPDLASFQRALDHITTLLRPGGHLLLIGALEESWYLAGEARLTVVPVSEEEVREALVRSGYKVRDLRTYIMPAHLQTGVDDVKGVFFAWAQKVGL
Cytochrome P450 3A4 (Homo sapiens), sequence (P08684 whole entry, looked up): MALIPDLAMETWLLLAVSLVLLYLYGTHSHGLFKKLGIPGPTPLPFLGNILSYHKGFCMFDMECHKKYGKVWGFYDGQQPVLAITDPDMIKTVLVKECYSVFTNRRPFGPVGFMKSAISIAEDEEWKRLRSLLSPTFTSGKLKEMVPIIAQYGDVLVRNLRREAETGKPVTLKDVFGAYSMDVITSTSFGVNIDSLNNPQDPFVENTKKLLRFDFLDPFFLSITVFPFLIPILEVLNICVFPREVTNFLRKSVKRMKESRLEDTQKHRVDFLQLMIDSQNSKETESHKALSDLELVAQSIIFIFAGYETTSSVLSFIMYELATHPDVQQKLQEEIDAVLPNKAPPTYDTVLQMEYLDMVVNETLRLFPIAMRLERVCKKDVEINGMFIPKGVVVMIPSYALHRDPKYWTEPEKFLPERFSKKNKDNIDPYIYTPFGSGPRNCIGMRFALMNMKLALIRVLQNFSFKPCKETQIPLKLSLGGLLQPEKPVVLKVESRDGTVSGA
Nicotinamide N-methyltransferase (Homo sapiens), sequence (P40261 whole entry, looked up): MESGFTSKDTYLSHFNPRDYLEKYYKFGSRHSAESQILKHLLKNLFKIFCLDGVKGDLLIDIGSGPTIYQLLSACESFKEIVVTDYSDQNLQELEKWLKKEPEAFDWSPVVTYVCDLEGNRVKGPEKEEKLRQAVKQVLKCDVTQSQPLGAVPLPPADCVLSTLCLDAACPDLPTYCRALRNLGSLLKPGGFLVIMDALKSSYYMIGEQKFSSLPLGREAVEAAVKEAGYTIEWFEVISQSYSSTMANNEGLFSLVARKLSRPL
Rap guanine nucleotide exchange factor 3 (Homo sapiens), sequence (O95398 whole entry, looked up): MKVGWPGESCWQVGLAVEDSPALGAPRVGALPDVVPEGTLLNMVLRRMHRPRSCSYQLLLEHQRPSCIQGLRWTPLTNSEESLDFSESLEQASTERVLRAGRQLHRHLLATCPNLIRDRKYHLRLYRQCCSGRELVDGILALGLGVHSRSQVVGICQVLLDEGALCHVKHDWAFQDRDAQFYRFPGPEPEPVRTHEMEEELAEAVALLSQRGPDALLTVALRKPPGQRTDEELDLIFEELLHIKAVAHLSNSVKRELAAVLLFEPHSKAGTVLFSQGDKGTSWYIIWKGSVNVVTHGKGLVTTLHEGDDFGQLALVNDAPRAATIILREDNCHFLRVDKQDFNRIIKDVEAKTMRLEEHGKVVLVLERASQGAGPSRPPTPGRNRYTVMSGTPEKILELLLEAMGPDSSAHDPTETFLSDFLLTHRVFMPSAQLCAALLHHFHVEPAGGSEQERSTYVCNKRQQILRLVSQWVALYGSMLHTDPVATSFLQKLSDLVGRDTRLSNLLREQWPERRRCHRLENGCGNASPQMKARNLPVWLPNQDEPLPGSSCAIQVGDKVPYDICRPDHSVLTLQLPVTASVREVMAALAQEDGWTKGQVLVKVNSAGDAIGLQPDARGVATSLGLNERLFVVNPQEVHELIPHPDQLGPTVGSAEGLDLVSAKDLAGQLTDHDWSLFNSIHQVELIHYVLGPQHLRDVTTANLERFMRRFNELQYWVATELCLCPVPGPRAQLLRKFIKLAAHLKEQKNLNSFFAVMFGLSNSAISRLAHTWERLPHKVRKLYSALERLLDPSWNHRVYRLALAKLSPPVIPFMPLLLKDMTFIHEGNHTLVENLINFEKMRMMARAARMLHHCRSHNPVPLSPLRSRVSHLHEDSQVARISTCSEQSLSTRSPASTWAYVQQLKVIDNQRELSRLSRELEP

NC(N)=NCCC[C@H](N)C(=O)O
inactive: Potency [1] | % pathology change, negative = correction [2] 17.5% [at 4.63 µM] | activity change, negative = inhibition [3] 2.59% [at 4.83 µM] | activity change, negative = inhibition [4] -6.78% [at 4.83 µM] | Potency (Papain (Carica papaya)) | outcome [5] inactive [at 4.96 µM]
-0.737%: activity [8]
6.66%: activity [9]
6.47%: activity [6]
-1.16%: activity change, negative = inhibition [7]

N[C@H]1C(O)O[C@H](CO)[C@@H](O)[C@@H]1O (stereo not given in full)
inactive: Potency [1] | Potency [2] | Potency [3] | Potency [4] | Potency [5] | Potency [10]

C[C@]12CC[C@@H]3c4ccc(O)cc4CC[C@H]3[C@@H]1CC[C@@H]2OC(=O)CCC1CCCC1
inactive: Potency [1] | Potency [2] | Potency [3] | Potency [5] | Potency [10]
active: Potency [4] 19 µM

CCN(CC)C(C)CN1c2ccccc2Sc2ccccc21 (stereo not given)
inactive: Potency [1] | Potency [2] | Potency [4] | Potency (Papain (Carica papaya)) | Potency [5] | Potency [10] | Potency [11] | Potency [12]
active: Potency [3] 19.5 µM | Potency [13] 55.5 µM

C[C@H](NC(CCc1ccccc1)C(=O)O)C(=O)N1CCC[C@H]1C(=O)O (stereo not given in full)
inactive: Potency [1] | Potency [2] | Potency [3] | Potency [4] | Potency (Papain (Carica papaya)) | Potency [5] | Potency [10]

CCCn1cnc2c1c(=O)n(CCCCC(C)=O)c(=O)n2C
inactive: Potency [1] | Potency [2] | Potency [3] | Potency [4] | Potency (Papain (Carica papaya)) | Potency [5] | Potency [10]

NS(=O)(=O)c1cc2c(cc1C(F)(F)F)NC(Cc1ccccc1)NS2(=O)=O (stereo not given)
inactive: Potency [1] | Potency [2] | Potency [3] | Potency [4] | Potency [5] | Potency [10]

c1ccc2c(CC3=NCCN3)cccc2c1
inactive: Potency [1] | Potency [2] | outcome [14] | Potency [4] | Potency [5]
active: Potency [3] 15.5 µM

CCCCN1CCCC[C@H]1C(=O)Nc1c(C)cccc1C
active: Potency [3] 0.275 µM
inactive: Potency [1] | Potency [2] | Potency [4] | Potency [5] | Potency [10]

NCCNCCNCCNCCN
inactive: activity change, negative = inhibition [1] -1.31% [at 7.35 µM] | % pathology change, negative = correction [2] 14.9% [at 9.22 µM] | activity change, negative = inhibition [3] 12.4% [at 11.5 µM] | activity change, negative = inhibition [4] 18.2% [at 11.5 µM] | activity change, negative = viability loss [5] -1.38% [at 9.23 µM] | activity change, negative = cell killing [10] -16.9% [at 9.23 µM]

CC(=O)O[C@@]12CO[C@@H]1C[C@H](O)[C@@]1(C)C(=O)[C@H](O)C3=C(C)[C@@H](OC(=O)[C@H](O)[C@@H](NC(=O)OC(C)(C)C)c4ccccc4)C[C@@](O)([C@@H](OC(=O)c4ccccc4)[C@H]21)C3(C)C
inactive: Potency [1] | Potency [2] | Potency [3] | Potency [4]
active: Potency [5] 0.0027 µM | Potency [10] 0.0021 µM

CCCCC(CC)COC(=O)c1ccccc1O (stereo not given)
inactive: Potency [1] | Potency [2] | Potency [3] | Potency [4] | Potency [5] | Potency [10]

[O-][n+]1cccc(CO)c1
inactive: Potency [1] | Potency [2] | Potency [3] | Potency [4] | Potency [5] | Potency [10]

Nc1ccc(S(=O)(=O)NC(=O)c2ccccc2)cc1
inactive: Potency [1] | Potency [2] | Potency [3] | Potency [5] | Potency [10]

CCN(CC)CCNC(C(=O)OCCC(C)C)c1ccccc1 (stereo not given)
inactive: Potency [1] | Potency [2] | Potency [4] | Potency [5] | Potency [10]
active: Potency [3] 0.776 µM

O=c1cc[nH]c(=O)[nH]1
inactive: Potency [1] | Potency [2] | Potency [3] | Potency [4] | Potency [5] | Potency [10]

O=C(CCCN1CCN(c2ccccn2)CC1)c1ccc(F)cc1
inactive: Potency [1] | Potency [2] | Potency [5] | Potency [10]
active: Potency [3] 15.5 µM | Potency [4] 12.3 µM

C[C@]12C[C@H](O)[C@H]3[C@@H](CCC4=CC(=O)CC[C@@]43C)[C@@H]1CC[C@@H]2C(=O)CO
inactive: Potency [1] | Potency [2] | Potency [3] | Potency (Papain (Carica papaya))

CCn1cc(C(=O)O)c(=O)c2cnc(N3CCNCC3)nc21
inactive: Potency [1] | Potency [2] | Potency [3] | Potency [4] | Potency [5] | Potency [10]

COc1ccc(S(=O)(=O)Nc2nnc(CC(C)C)s2)cc1
active: Potency [4] 21.9 µM
inactive: Potency [1] | Potency [2] | Potency [3] | Potency [5] | Potency [10]

CC(C)(C)NCC(O)COc1ccc(NC(=O)NC2CCCCC2)cc1 (stereo not given)
inactive: Potency [1] | Potency [2] | Potency [3] | Potency [4] | Potency [5] | Potency [10]

Nc1ccc(S(=O)(=O)Nc2nccs2)cc1
inactive: Potency [1] | Potency [2] | Potency [3] | Potency [4] | Potency [5] | Potency [10]

COC(=O)[C@H]1[C@H]2C[C@@H]3c4[nH]c5cc(OC)ccc5c4CCN3C[C@H]2C[C@@H](OC(=O)COc2ccc(OC)cc2)[C@@H]1OC
active: Potency [3] 9.77 µM
inactive: Potency [1] | Potency [2] | Potency [4] | Potency [5] | Potency [10]
